Assay results taken from PubChem BioAssay AID1159580 (chemical genetic matrix, 2015).
Values joined by “and” are separate entries in the source; they are usually repeats but may differ in a detail not shown here. Equal values may be shown once. The whole screen tested about 5,500 compounds, of which about 2,000 (36%) were called active. Another 18% or so got no clear call; they are omitted. Cut-off read from the data, not from the text of the source: active = normalized growth mostly below about 0.91 (no sharp cut-off); inconclusive = no clear call, values can overlap the other calls; inactive = mostly above about 0.92. The list shows a part of the results.

Assay: chemical genetic growth profiling, strain panel (AID 1159580);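 note: tested at 20 µM; growth read once vehicle control cultures reached saturation at 30 °C; 1 = growth at the plate median or of vehicle wells; lower values mean less growth of the strain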
Conditions: S. cerevisiae deletion strains, growth OD

Measured: normalized growth

c1ccc2c(CC3=NCCN3)cccc2c1
inactive: locus YAL013W, strain DEP1, stronger effect = lower value 1.01 | locus YAL021C, strain ccr4, stronger effect = lower value 0.944 | locus YAL026C, strain drs2, stronger effect = lower value 0.982 | locus YAL030W, strain snc1, stronger effect = lower value 0.986 | locus YBL061C, strain skt5, stronger effect = lower value 0.985 | locus YBR009C, strain hhf1, stronger effect = lower value 0.987 | locus YBR021W, strain FUR4, stronger effect = lower value 0.999 | locus YBR023C, strain chs3, stronger effect = lower value 0.984 | locus YBR171W, strain sec66, stronger effect = lower value 0.976 | locus YBR229C, strain ROT2, stronger effect = lower value 1.01 | locus YBR231C, strain swc5, stronger effect = lower value 0.985 | locus YBR279W, strain paf1, stronger effect = lower value 0.99 | locus YCL011C, strain gbp2, stronger effect = lower value 0.97 | locus YCL016C, strain dcc1, stronger effect = lower value 0.996 | locus YCL029C, strain bik1, stronger effect = lower value 1.03 | locus YCL061C, strain MRC1, stronger effect = lower value 0.981 | locus YCL069W, strain vba3, stronger effect = lower value 0.955 | locus YCR088W, strain abp1, stronger effect = lower value 0.98 | locus YDL005C, strain med2, stronger effect = lower value 0.962 | locus YDL035C, strain GPR1, stronger effect = lower value 1.01 | locus YDL040C, strain nat1, stronger effect = lower value 0.971 | locus YDL074C, strain BRE1, stronger effect = lower value 1.01 | locus YDL101C, strain DUN1, stronger effect = lower value 1.01 | locus YDL134C, strain PPH21, stronger effect = lower value 1.01 | locus YDL185W, strain tfp1, stronger effect = lower value 1.01 | locus YDL192W, strain arf1, stronger effect = lower value 1.02 | locus YDR001C, strain nth1, stronger effect = lower value 0.99 | locus YDR069C, strain doa4, stronger effect = lower value 0.947 | locus YDR101C, strain arx1, stronger effect = lower value 1.02 | locus YDR137W, strain rgp1, stronger effect = lower value 0.985 | locus YDR150W, strain NUM1, stronger effect = lower value 1.01 | locus YDR159W, strain sac3, stronger effect = lower value 0.958 | locus YDR162C, strain NBP2, stronger effect = lower value 1 | locus YDR195W, strain ref2 0.96 | locus YDR297W, strain sur2, stronger effect = lower value 0.975 | locus YDR318W, strain mcm21, stronger effect = lower value 1.02 | locus YDR334W, strain swr1, stronger effect = lower value 0.958 | locus YDR335W, strain msn5, stronger effect = lower value 0.981 | locus YDR388W, stronger effect = lower value 1.02 | locus YDR392W, strain spt3, stronger effect = lower value 0.863 | locus YDR502C, strain sam2, stronger effect = lower value 1.02 | locus YEL003W, strain gim4, stronger effect = lower value 0.945 | locus YEL037C, strain rad23, stronger effect = lower value 0.964 | locus YEL061C, strain CIN8 (second series), stronger effect = lower value 0.965 | locus YEL061C, strain CIN8, stronger effect = lower value 1.01 | locus YER015W, strain faa2, stronger effect = lower value 0.959 | locus YER016W, strain bim1, stronger effect = lower value 0.979 | locus YER110C, stronger effect = lower value 1.02 | locus YER111C, strain swi4, stronger effect = lower value 0.968 | locus YER155C, strain BEM2 (second series), stronger effect = lower value 0.98 | locus YER155C, strain BEM2, stronger effect = lower value 1 | locus YER167W, strain BCK2, stronger effect = lower value 1.02 | locus YFR010W, strain ubp6, stronger effect = lower value 0.96 | locus YGL078C, strain dbp3, stronger effect = lower value 1.02 | locus YGL086W, strain mad1, stronger effect = lower value 1.01 | locus YGL167C, strain pmr1, stronger effect = lower value 0.98 | locus YGL173C, strain kem1, stronger effect = lower value 0.976 | locus YGL227W, strain vid30, stronger effect = lower value 0.975 | locus YGL240W, strain doc1, stronger effect = lower value 0.98 | locus YGL248W, strain PDE1, stronger effect = lower value 1.01 | locus YGL253W, strain hxk2, stronger effect = lower value 0.98 | locus YGR078C, strain PAC10, stronger effect = lower value 1.01 | locus YGR135W, strain pre9, stronger effect = lower value 1.02 | locus YGR229C, strain SMI1, stronger effect = lower value 1.01 | locus YGR252W, strain gcn5, stronger effect = lower value 0.984 | locus YHR013C, strain ard1, stronger effect = lower value 0.901 | locus YHR027C, strain rpn1, stronger effect = lower value 0.972 | locus YHR030C, strain SLT2, stronger effect = lower value 1.01 and 0.973 | locus YHR079C, strain IRE1 (second series), stronger effect = lower value 1.02 | locus YHR079C, strain IRE1, stronger effect = lower value 0.961 | locus YHR094C, strain hxt1, stronger effect = lower value 1.01 | locus YHR129C, strain ARP1, stronger effect = lower value 1 | locus YHR142W, strain chs7, stronger effect = lower value 0.978 | locus YHR200W, strain rpn10, stronger effect = lower value 1.02 | locus YIL066C, strain RNR3, stronger effect = lower value 1.01 | locus YIL073C, strain SPO22, stronger effect = lower value 1.06 | locus YIL125W, strain kgd1, stronger effect = lower value 1.01 | locus YIR030C, strain dcg1, stronger effect = lower value 1.03 | locus YJL092W, strain hpr5, stronger effect = lower value 0.968 | locus YJL095W, strain BCK1 (second series), stronger effect = lower value 0.987 | locus YJL095W, strain BCK1, stronger effect = lower value 1.01 and 1 | locus YJL115W, strain asf1, stronger effect = lower value 0.976 | locus YJL129C, strain trk1, stronger effect = lower value 0.921 | locus YJL134W, strain LCB3, stronger effect = lower value 1.01 | locus YJL154C, strain vps35, stronger effect = lower value 0.972 | locus YJL164C, strain tpk1, stronger effect = lower value 0.978 | locus YJL166W, strain qcr8, stronger effect = lower value 0.968 | locus YJL168C, strain set2, stronger effect = lower value 1.02 | locus YJL187C, strain SWE1 (second series), stronger effect = lower value 1.01 | locus YJL187C, strain SWE1, stronger effect = lower value 0.976 | locus YJR043C, strain POL32, stronger effect = lower value 1.01 | locus YJR066W, strain TOR1, stronger effect = lower value 0.928
